Test results as given in ChEMBL document CHEMBL2218924, “A broad activity screen in support of a chemogenomic map for kinase signalling research and drug discovery” (Biochem J, 2013).

Legend:
[1] = biological target: T1, Mitogen-activated protein kinase kinase kinase 5 (Homo sapiens) (UniProt Q99683); details: at 10 µM
T1 sequence (whole entry): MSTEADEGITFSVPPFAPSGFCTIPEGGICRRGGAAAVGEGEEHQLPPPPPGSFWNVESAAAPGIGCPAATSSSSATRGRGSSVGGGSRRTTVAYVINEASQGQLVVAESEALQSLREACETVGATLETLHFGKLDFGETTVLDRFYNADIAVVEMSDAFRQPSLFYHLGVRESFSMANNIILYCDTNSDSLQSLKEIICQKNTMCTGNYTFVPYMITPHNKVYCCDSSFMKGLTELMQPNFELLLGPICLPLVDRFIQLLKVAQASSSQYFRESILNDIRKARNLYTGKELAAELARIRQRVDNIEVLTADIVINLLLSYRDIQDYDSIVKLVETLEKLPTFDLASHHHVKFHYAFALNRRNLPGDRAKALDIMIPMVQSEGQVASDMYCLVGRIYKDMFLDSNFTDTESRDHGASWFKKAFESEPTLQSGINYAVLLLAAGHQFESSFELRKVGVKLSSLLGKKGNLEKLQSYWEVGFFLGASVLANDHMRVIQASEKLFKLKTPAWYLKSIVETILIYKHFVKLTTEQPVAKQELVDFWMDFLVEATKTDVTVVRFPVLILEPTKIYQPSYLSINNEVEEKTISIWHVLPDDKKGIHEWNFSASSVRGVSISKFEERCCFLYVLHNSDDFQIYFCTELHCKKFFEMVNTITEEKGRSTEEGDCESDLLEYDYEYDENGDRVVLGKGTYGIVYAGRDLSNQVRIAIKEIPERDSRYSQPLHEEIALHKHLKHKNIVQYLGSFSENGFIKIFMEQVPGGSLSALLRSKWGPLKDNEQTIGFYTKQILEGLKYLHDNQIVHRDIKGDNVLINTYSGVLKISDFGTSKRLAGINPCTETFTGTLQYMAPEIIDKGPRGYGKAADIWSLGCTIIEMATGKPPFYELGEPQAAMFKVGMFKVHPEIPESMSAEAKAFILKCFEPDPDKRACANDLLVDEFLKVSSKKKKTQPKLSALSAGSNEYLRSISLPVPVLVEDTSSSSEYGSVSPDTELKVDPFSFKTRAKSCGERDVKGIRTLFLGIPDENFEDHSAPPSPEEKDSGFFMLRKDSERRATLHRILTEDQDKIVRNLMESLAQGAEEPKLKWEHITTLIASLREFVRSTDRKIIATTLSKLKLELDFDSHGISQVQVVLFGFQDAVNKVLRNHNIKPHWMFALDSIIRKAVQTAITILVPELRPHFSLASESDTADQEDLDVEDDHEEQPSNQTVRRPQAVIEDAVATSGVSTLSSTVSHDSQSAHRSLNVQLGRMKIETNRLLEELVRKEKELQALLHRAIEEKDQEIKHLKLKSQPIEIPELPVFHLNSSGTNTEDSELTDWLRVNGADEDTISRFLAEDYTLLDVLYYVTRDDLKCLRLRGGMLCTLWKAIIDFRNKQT

[2] = biological target: Tyrosine-protein kinase ABL2 (Homo sapiens) (UniProt P42684); details: at 10 µM
Sequence of Tyrosine-protein kinase ABL2 (Homo sapiens) (P42684 whole entry): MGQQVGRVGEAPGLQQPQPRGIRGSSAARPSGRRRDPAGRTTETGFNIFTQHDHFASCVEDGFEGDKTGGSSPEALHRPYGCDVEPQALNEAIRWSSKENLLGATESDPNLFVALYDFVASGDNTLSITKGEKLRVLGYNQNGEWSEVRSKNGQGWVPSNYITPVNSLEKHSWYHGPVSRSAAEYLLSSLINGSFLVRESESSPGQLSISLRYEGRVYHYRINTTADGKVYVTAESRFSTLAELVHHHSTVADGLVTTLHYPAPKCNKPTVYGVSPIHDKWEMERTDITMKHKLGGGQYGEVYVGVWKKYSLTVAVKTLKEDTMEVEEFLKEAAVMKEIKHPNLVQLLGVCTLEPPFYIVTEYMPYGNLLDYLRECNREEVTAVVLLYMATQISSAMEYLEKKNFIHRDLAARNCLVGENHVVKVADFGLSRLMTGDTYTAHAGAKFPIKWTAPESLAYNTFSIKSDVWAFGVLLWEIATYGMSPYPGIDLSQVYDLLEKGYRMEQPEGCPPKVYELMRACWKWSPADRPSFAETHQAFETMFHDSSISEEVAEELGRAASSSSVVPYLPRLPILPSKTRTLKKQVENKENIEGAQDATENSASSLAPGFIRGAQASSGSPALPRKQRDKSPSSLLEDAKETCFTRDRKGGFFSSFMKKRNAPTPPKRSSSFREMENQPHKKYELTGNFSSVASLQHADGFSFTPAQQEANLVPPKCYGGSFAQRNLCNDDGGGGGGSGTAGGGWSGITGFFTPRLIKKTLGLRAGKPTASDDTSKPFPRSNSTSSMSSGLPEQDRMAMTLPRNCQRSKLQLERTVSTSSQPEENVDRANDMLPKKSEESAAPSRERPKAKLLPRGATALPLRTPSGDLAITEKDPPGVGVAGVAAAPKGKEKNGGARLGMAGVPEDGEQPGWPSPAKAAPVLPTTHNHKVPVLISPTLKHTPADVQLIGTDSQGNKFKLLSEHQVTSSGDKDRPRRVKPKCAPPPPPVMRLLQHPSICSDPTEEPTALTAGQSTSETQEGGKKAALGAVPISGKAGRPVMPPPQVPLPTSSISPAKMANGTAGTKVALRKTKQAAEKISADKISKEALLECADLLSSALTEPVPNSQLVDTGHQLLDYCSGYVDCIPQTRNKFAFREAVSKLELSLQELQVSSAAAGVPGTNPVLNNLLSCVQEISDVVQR

[3] = biological target: T2, Aurora kinase A (Homo sapiens) (UniProt O14965); details: at 1 µM
T2 sequence (whole entry): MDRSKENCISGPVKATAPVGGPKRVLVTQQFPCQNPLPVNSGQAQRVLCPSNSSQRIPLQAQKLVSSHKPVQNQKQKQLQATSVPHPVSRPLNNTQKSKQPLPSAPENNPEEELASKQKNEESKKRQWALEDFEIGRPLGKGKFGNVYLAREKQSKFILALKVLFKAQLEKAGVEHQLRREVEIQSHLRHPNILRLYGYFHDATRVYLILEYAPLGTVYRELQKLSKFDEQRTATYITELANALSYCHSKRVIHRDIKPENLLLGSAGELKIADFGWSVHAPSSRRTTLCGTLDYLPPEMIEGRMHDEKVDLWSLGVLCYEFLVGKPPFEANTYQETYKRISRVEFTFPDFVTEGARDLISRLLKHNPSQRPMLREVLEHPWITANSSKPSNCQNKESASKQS

[4] = biological target: T2, Aurora kinase A (Homo sapiens); details: at 10 µM
[5] = biological target: Aurora kinase B (Homo sapiens) (UniProt Q96GD4); details: at 1 µM
[6] = biological target: Aurora kinase B (Homo sapiens) (UniProt Q96GD4); details: at 10 µM
[7] = biological target: T3, Aurora kinase C (Homo sapiens) (UniProt Q9UQB9); details: at 1 µM
T3 sequence (whole entry): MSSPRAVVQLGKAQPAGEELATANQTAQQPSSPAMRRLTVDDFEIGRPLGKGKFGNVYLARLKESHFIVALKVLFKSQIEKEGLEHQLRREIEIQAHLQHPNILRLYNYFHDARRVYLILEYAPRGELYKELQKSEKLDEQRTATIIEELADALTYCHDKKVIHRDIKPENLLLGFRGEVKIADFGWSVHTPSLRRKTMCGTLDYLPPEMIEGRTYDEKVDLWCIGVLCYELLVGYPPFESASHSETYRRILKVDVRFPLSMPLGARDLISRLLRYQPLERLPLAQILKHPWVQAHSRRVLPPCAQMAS

[8] = biological target: T3, Aurora kinase C (Homo sapiens); details: at 10 µM
[9] = biological target: Protein-tyrosine kinase 6 (Homo sapiens) (UniProt Q13882); details: at 10 µM
Sequence of Protein-tyrosine kinase 6 (Homo sapiens) (Q13882 whole entry, looked up): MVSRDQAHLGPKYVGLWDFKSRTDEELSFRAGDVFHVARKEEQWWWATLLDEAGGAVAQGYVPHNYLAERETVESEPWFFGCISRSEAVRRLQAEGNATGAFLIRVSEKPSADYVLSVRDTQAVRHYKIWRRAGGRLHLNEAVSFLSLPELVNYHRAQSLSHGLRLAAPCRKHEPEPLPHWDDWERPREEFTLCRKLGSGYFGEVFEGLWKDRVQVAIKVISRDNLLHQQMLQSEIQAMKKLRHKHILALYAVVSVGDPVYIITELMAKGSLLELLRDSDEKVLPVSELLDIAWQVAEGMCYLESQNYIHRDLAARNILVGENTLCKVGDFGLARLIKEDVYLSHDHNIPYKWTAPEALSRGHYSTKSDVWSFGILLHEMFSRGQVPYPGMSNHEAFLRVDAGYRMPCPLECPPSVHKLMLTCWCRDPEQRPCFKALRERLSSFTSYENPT

[10] = biological target: Tyrosine-protein kinase Blk (Homo sapiens) (UniProt P51451); details: at 1 µM
Sequence of Tyrosine-protein kinase Blk (Homo sapiens) (P51451 2-505 limits assumed): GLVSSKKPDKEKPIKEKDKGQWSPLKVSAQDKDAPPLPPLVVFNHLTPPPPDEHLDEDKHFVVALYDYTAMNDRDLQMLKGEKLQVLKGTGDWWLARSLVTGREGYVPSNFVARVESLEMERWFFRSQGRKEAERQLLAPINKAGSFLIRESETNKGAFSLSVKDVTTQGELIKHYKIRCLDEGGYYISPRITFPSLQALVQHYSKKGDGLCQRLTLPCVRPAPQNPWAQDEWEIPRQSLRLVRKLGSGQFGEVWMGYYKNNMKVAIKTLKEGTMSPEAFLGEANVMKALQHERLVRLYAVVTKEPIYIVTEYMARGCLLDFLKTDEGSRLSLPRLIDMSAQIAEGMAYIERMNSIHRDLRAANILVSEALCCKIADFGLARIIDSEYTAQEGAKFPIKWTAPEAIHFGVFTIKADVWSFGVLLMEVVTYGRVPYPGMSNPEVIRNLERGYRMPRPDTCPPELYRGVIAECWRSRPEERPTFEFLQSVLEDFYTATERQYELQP

[11] = biological target: Tyrosine-protein kinase Blk (Homo sapiens) (UniProt P51451); details: at 10 µM
[12] = biological target: Tyrosine-protein kinase ABL1 (Homo sapiens) (UniProt P00519); details: at 1 µM
Sequence of Tyrosine-protein kinase ABL1 (Homo sapiens) (P00519 whole entry): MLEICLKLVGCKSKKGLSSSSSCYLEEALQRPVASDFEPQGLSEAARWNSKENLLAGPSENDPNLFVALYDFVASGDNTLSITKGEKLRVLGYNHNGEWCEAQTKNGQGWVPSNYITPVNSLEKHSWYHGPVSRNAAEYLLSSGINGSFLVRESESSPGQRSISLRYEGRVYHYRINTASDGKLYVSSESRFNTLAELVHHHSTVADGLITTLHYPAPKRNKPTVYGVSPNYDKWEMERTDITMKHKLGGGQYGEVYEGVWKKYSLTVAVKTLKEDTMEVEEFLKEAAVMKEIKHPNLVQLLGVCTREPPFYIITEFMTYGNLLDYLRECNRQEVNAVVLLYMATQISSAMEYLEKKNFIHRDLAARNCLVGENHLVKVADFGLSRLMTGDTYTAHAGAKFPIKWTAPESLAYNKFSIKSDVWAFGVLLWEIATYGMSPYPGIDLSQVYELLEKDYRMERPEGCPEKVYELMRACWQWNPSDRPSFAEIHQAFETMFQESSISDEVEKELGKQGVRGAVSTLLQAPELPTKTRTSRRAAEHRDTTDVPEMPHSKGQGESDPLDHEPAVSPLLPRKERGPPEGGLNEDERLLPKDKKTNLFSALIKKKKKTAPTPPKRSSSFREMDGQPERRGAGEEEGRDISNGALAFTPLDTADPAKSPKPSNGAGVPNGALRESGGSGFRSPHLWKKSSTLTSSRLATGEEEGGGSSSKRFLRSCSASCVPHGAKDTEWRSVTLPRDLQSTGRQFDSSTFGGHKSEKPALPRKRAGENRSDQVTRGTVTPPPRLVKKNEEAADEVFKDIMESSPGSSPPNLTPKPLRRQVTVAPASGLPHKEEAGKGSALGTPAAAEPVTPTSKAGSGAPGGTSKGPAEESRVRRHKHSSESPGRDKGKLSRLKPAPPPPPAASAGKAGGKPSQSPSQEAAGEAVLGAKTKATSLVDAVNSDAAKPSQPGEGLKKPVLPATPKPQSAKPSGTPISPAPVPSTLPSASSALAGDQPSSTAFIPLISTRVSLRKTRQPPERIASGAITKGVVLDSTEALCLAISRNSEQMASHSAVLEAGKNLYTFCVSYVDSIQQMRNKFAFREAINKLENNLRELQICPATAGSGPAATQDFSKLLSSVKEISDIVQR

[13] = biological target: Tyrosine-protein kinase ABL1 (Homo sapiens) (UniProt P00519); details: at 10 µM
[14] = biological target: Tyrosine-protein kinase ABL2 (Homo sapiens) (UniProt P42684); details: at 1 µM
[15] = biological target: Tyrosine-protein kinase receptor UFO (Homo sapiens) (UniProt P30530); details: at 1 µM
Sequence of Tyrosine-protein kinase receptor UFO (Homo sapiens) (P30530 whole entry): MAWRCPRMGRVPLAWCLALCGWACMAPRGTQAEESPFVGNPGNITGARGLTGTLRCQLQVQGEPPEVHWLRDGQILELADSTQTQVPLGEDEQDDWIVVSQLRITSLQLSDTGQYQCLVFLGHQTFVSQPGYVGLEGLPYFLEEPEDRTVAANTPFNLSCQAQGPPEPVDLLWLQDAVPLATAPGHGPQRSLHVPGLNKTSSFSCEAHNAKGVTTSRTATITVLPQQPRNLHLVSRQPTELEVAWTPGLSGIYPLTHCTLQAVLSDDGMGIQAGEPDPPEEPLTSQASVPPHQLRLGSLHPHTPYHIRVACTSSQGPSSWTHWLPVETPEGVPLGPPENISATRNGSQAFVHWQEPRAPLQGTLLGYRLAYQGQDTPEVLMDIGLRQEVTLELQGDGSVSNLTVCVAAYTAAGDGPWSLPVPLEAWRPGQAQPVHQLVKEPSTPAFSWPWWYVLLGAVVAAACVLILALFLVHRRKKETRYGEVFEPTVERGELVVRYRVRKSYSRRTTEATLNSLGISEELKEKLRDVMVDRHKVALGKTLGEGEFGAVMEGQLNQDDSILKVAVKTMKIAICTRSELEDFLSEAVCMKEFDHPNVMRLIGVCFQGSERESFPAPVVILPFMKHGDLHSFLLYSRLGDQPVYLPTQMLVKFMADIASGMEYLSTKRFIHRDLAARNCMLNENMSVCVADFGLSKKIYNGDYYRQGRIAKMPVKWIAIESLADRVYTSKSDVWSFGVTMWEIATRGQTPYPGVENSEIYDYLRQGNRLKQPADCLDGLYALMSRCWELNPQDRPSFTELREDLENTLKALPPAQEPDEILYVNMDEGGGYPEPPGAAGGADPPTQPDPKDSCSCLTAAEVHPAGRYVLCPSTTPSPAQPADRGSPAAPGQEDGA

[16] = biological target: Tyrosine-protein kinase receptor UFO (Homo sapiens) (UniProt P30530); details: at 10 µM
[17] = biological target: Protein-tyrosine kinase 6 (Homo sapiens) (UniProt Q13882); details: at 1 µM
[18] = biological target: Tyrosine-protein kinase BTK (Homo sapiens) (UniProt Q06187); details: at 1 µM
Sequence of Tyrosine-protein kinase BTK (Homo sapiens) (Q06187 whole entry): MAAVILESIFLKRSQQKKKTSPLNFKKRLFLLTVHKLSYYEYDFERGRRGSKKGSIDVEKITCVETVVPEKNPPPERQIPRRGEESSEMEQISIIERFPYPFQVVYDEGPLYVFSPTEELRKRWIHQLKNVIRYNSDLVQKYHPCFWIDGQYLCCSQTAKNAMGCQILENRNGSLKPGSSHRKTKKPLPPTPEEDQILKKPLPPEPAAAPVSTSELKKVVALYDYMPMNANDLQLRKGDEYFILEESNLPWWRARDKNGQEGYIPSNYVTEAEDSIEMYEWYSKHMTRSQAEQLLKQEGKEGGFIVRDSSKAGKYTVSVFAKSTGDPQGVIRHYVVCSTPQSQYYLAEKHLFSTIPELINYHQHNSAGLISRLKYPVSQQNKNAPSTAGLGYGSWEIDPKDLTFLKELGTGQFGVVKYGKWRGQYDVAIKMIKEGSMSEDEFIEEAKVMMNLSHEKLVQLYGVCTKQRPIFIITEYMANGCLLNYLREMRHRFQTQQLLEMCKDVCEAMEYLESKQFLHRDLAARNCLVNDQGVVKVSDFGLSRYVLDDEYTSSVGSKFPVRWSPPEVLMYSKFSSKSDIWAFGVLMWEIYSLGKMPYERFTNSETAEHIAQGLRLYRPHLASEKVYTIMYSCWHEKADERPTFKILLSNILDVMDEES

[19] = biological target: Tyrosine-protein kinase BTK (Homo sapiens) (UniProt Q06187); details: at 10 µM
[20] = biological target: T4, Protein kinase C zeta type (Homo sapiens) (UniProt Q05513); details: at 1 µM
T4 sequence (whole entry): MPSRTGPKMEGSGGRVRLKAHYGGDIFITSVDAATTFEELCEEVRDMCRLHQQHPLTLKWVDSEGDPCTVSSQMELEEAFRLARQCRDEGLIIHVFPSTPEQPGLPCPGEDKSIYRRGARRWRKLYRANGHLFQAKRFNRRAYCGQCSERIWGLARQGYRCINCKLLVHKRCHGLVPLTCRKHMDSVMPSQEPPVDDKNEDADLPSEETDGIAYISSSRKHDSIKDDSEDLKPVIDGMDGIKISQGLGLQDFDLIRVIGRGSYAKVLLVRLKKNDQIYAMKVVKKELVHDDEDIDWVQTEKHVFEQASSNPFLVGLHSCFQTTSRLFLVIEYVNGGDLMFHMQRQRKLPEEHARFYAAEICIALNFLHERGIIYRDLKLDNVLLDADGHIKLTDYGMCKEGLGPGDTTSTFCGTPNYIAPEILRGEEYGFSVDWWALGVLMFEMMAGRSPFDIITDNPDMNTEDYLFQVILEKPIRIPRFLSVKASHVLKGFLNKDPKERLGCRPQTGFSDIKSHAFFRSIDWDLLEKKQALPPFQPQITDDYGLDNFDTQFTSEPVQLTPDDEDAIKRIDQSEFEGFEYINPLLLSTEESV

SMILES	residual activity [1] [%]	residual activity [2] [%]	residual activity [3] [%]	residual activity [4] [%]	residual activity [5] [%]	residual activity [6] [%]	residual activity [7] [%]	residual activity [8] [%]	residual activity [9] [%]	residual activity [10] [%]	residual activity [11] [%]	residual activity [12] [%]	residual activity [13] [%]	residual activity [14] [%]	residual activity [15] [%]	residual activity [16] [%]	residual activity [17] [%]	residual activity [18] [%]	residual activity [19] [%]	residual activity [20]
COc1ccc2c(c1)/C(=C/c1cnc[nH]1)C(=O)N2	41	47	42	2	21	0	34	4	71	81	22	–	–	–	–	–	–	–	–	–
COc1ccc2c(c[n+](C)c3c4cc5c(cc4ccc23)OCO5)c1OC	–	82	83	75	130	60	–	90	–	–	90	85	97	92	93	44	110	93	–	–
COc1cc(OC)c(/C=C2\C(=O)Nc3ccccc32)c(OC)c1	90	77	107	107	59	48	83	87	96	92	81	104	85	123	98	71	104	93	88	–
CC(C)(C)c1cc(C=C(C#N)C#N)cc(Br)c1O	109	51	104	122	108	45	115	99	110	99	36	80	4	–	108	–	109	–	–	99% (inactive)
COc1cc2ncnc(Nc3ccc(OCc4ccccc4)cc3)c2cc1OC	92	96	41	38	6	3	106	58	18	44	18	93	111	103	63	48	30	58	43	101% (inactive)
COC(=O)[C@@]1(O)C[C@H]2O[C@]1(C)n1c3ccccc3c3c4c(c5c6ccccc6n2c5c31)C(=O)NC4	0	35	2	-1	0	0	2	1	1	1	0	80	51	79	4	-3	19	-1	-1	52% (inactive)
C[S+]([O-])c1ccc(-c2nc(-c3ccc(F)cc3)c(-c3ccncc3)[nH]2)cc1 (stereo unspecified)	105	55	117	118	102	80	115	108	7	101	55	–	72	–	122	119	59	94	–	108% (inactive)
CCn1cnc2c(Nc3cccc(Cl)c3)nc(N[C@@H]3CCCC[C@@H]3N)nc21	89	13	85	68	21	1	22	3	34	14	2	95	40	62	78	21	94	71	9	–
